# Assay results reported in PubChem BioAssay AID720650 (Broad Institute, 2013).
# Calls of active or inactive are those of the source. No rule for the calls is given here.
# Experiment: Biochemical counterscreen for C difficile toxins, absence of UDPG, inhibitor dose response (AID 720650)
# Conditions: series mostly up to 19.5 µM
row,SMILES,AC50
1,COc1ccc(NC(=O)c2cc(S(=O)(=O)N3CCc4ccccc43)cn2C)cc1OC,inactive
2,COc1ccc(NC(=O)CSc2nccn2C)cc1S(N)(=O)=O,inactive
3,CCn1cc(C(=O)O)c(=O)c2cc(F)c(N3CCN(C(=S)NC(=O)c4ccccc4Br)CC3)cc21,inactive
